VHR inh abs: blocks human VHR1 dual specificity phosphatase; AID 1654; recombinant VHR phosphatase, pNPP absorbance; inhibition, % at 13.3 µM; P51452; actives 0.52% (n = 290,000); in the data active means inhibition above about 50%
MazEF act: increases E. coli MazEF RNase cleavage of RNA. AID 504720. activation, % at 20 µM. P0AE70. actives 0.32% (n = 350,000). FAM/BHQ RNA-DNA oligo cleavage fluorescence, 5 h; in the data active means activation above about 50%
BoNT-A LC inh2: inhibitors of Botulinum neurotoxin A light chain protease; multiplex microsphere protease substrate cleavage, flow cytometry; inhibition, % at 10 µM; actives 0.17% (n = 360,000); AID 588499; further: plate controls were buffer without enzyme for full effect and enzyme alone for no effect
Anthrax LF inh2: inhibitors of Bacillus anthracis lethal factor protease | actives 0.12% (n = 360,000) | P15917 | multiplex microsphere protease cleavage assay, LF | inhibition, % at 10 µM; further: plate controls were buffer without enzyme for full effect and enzyme alone for no effect
Target sequence (P15917 whole entry, looked up): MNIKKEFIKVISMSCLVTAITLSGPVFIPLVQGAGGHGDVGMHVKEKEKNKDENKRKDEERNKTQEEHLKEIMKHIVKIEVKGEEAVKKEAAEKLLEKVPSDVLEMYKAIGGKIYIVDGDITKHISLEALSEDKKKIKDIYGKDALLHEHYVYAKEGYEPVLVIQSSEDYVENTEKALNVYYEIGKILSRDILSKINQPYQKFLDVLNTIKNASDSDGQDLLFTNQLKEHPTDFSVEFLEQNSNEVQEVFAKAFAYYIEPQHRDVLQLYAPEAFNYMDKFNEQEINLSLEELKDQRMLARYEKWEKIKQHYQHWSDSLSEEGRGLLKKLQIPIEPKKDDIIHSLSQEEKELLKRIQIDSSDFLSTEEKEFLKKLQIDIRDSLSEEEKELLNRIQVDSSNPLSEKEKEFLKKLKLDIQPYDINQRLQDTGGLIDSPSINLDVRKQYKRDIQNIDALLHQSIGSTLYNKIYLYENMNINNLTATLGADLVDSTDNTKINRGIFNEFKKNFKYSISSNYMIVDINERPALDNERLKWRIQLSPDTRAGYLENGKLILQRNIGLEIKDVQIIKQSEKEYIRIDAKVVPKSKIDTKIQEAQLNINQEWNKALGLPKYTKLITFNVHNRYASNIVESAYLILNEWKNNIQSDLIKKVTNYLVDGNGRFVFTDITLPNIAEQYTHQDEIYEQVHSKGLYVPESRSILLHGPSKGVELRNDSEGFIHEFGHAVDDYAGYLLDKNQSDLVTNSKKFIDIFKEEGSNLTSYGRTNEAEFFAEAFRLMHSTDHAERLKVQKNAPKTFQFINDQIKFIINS
Bead autofluor: compound fluorescence in toxin protease inhibitor counterscreen. compound autofluorescence counterscreen, microsphere flow cytometry; active compounds read high. fluorescence intensity (test concentration not listed). actives 3.1% (n = 360,000); in the data active means fluorescence intensity above about 16000; inconclusive means no clear call, values can overlap the other calls
BoNT-F LC inh: blocks Botulinum neurotoxin F light chain protease; inhibition, % at 10 µM; Multiplex microsphere protease cleavage assay, flow cytometry; AID 588497; actives 0.22% (n = 360,000); in the data active means inhibition above about 35%, passing the limit was not always enough; inconclusive means no clear call, values can overlap the other calls; further: plate controls were buffer without enzyme for full effect and enzyme alone for no effect
The depositor's hits bear a star. Hits are enriched below; roughly 4% of the tested compounds scored in any of these assays. Unless noted, no stated cut-off is given here; in the data, active means inhibition above about 30%; inconclusive means no clear call, values can overlap the other calls; inactive means below that.

For O=c1oc2ccccc2n1Cc1cccc(F)c1 the results were VHR inh abs 52.6*, MazEF act -13.0, BoNT-A LC inh2 -0.4, Anthrax LF inh2 3.0, Bead autofluor 3175 and BoNT-F LC inh -6.2.
For COCCn1c(C2CCCCC2)nc2sc3ccccc3c(=O)c2c1=O the results were VHR inh abs 25.2, MazEF act 3.1, BoNT-A LC inh2 1.5, Anthrax LF inh2 0.6, Bead autofluor 22628* and BoNT-F LC inh 2.9.
For CC(=O)c1cccc(NC(=O)CSc2nc(N3CCCCC3)nc(N3CCCCC3)n2)c1 the results were VHR inh abs 34.8, MazEF act -4.2, BoNT-A LC inh2 0.1, Anthrax LF inh2 -3.7, Bead autofluor 3999 and BoNT-F LC inh -3.5.
CC1(C(=O)NS(=O)(=O)c2cccc(F)c2)CCN1C(=O)C1CCCCC1 (stereo not drawn) was read as BoNT-A LC inh2 0.1, Anthrax LF inh2 -3.0, Bead autofluor 3377 and BoNT-F LC inh -3.5.
`O=C1c2ccccc2C(=O)N1CCCCN(C(=O)c1cccc([N+](=O)[O-])c1)c1ccc(Cl)cc1` gave VHR inh abs 35.7, MazEF act 3.9, BoNT-A LC inh2 -2.9, Anthrax LF inh2 0.3, Bead autofluor 20654* and BoNT-F LC inh -5.5.
Screening COc1ccccc1CNC(=O)CCN1C(=O)COc2ccc(C)cc21 returned VHR inh abs 20.0, MazEF act 0.8, BoNT-A LC inh2 inconclusive, Anthrax LF inh2 -0.3, Bead autofluor 21217* and BoNT-F LC inh 5.1.
O=C(O)/C=C/C(=O)NC1CCS(=O)(=O)C1 (stereo not drawn) was read as VHR inh abs 2.6, MazEF act -0.8, BoNT-A LC inh2 -2.4, Anthrax LF inh2 -3.9, Bead autofluor 9982 and BoNT-F LC inh -4.2.
For O=C(c1ccc(NC2=NC3CS(=O)(=O)CC3S2)cc1)N1CCN(c2ccc(F)cc2)CC1 (stereo not drawn) the results were VHR inh abs -6.4, MazEF act -0.9, BoNT-A LC inh2 -0.1, Anthrax LF inh2 -1.8, Bead autofluor 4804 and BoNT-F LC inh -5.9.
`Cc1cccc(Cn2c(NCCO)nc3c2c(=O)n(C)c(=O)n3C)c1` gave VHR inh abs 19.4, MazEF act 1.5, BoNT-A LC inh2 1.1, Anthrax LF inh2 -2.0, Bead autofluor 6820 and BoNT-F LC inh -3.5.
`CC(C)C(=O)Nc1cccc(C(=O)NCc2ccc(S(N)(=O)=O)cc2)c1` gave VHR inh abs -12.2, MazEF act 4.1, BoNT-A LC inh2 7.2, Anthrax LF inh2 -16.2, Bead autofluor 18546* and BoNT-F LC inh 12.5.
For COc1ccc(CNC(=O)c2cc(-c3cccs3)on2)cc1 the results were VHR inh abs 18.8, MazEF act 6.3, BoNT-A LC inh2 1.9, Anthrax LF inh2 0.2, Bead autofluor 15915 and BoNT-F LC inh 3.9.
Screening Fc1ccc(COc2ccccc2CNCc2ccncc2)cc1 returned VHR inh abs 14.1, MazEF act -0.3, BoNT-A LC inh2 -0.6, Anthrax LF inh2 -3.2, Bead autofluor 2435 and BoNT-F LC inh -20.6.
Screening COC(=O)c1cc2c(=O)c3ccccc3oc2nc1/C=C/N(C)C returned VHR inh abs 19.7, MazEF act 85.2*, BoNT-A LC inh2 9.0, Anthrax LF inh2 -6.4, Bead autofluor 5144 and BoNT-F LC inh 26.1.
For CC12C=CC3(CN(Cc4ccccc4)C(=O)C3C1C(=O)NC1CC1)O2 (stereo not drawn) the results were VHR inh abs 15.4, MazEF act 3.5, BoNT-A LC inh2 0.1, Anthrax LF inh2 0.9, Bead autofluor 22134* and BoNT-F LC inh 1.2.
Cc1cc(NCc2ccccc2)n2ncc(-c3ccccc3)c2n1 was read as VHR inh abs 54.7*, MazEF act -2.1, BoNT-A LC inh2 0.1, Anthrax LF inh2 -14.3, Bead autofluor 3734 and BoNT-F LC inh -0.9.
Screening Cc1nc2sc(C(=O)OCC(=O)N3c4ccccc4CC3C)c(C)c2c(=O)[nH]1 (stereo not drawn) returned VHR inh abs 16.5, MazEF act 72.2*, BoNT-A LC inh2 0.7, Anthrax LF inh2 -2.0, Bead autofluor 4330 and BoNT-F LC inh 7.4.
`COc1ccc(CNC(=O)C/C(C)=N/NC(=O)c2ccc([N+](=O)[O-])cc2Cl)cc1` gave VHR inh abs -5.3, MazEF act -1.7, BoNT-A LC inh2 -0.6, Anthrax LF inh2 -1.1, Bead autofluor 3554 and BoNT-F LC inh 4.9.
Cc1ccc(NC(=O)Cc2ncc(C(F)(F)F)cc2Cl)cc1Cl was read as VHR inh abs -1.0, MazEF act 2.3, BoNT-A LC inh2 0.2, Anthrax LF inh2 0.3, Bead autofluor 2783 and BoNT-F LC inh 7.3.
Screening O=C(CSc1ccc(-c2ccccn2)nn1)NC1CCCCC1 returned VHR inh abs 2.3, MazEF act 4.7, BoNT-A LC inh2 -1.6, Anthrax LF inh2 0.0, Bead autofluor 4419 and BoNT-F LC inh -2.7.
For CCOc1ccc(/C=N/n2cnnc2)cc1 the results were VHR inh abs -7.5, MazEF act 1.2, BoNT-A LC inh2 inconclusive, Anthrax LF inh2 3.0, Bead autofluor 17072* and BoNT-F LC inh -3.0.
Screening CC(C)N(C)CCOC(=O)c1ccc2c(c1)OCCO2 returned VHR inh abs 13.4, MazEF act 7.9, BoNT-A LC inh2 -0.3, Anthrax LF inh2 -2.9, Bead autofluor 4321 and BoNT-F LC inh 10.4.
CCSc1ncnc2c1oc1ccccc12 was read as VHR inh abs -7.7, MazEF act 6.4, BoNT-A LC inh2 7.1, Anthrax LF inh2 -14.8, Bead autofluor 16868* and BoNT-F LC inh 10.0.
Screening CCOc1ccccc1/C=N/Nc1cc(C)nc2ccc(C)cc12 returned VHR inh abs 19.3, MazEF act 3.0, BoNT-A LC inh2 -2.8, Anthrax LF inh2 12.4, Bead autofluor 3552 and BoNT-F LC inh -18.3.
`O=C(CSc1nc(-c2ccccc2)c(-c2ccccc2)o1)Nc1nncs1` gave VHR inh abs -1.7, MazEF act 1.2, BoNT-A LC inh2 -0.7, Anthrax LF inh2 -2.3, Bead autofluor 3214 and BoNT-F LC inh 0.6.
Screening CCOC(=O)c1oc2ccccc2c1NC(=O)c1ccc(S(=O)(=O)N2CCCC2)cc1 returned VHR inh abs 3.0, MazEF act -48.3, BoNT-A LC inh2 1.8, Anthrax LF inh2 -0.2, Bead autofluor 20008* and BoNT-F LC inh 2.2.
Screening COc1ccccc1NS(=O)(=O)c1cc(NC(=O)CN2C(=O)NC3(CCCC3)C2=O)ccc1C returned MazEF act 6.6, BoNT-A LC inh2 1.7, Anthrax LF inh2 5.6, Bead autofluor inconclusive and BoNT-F LC inh 23.5.
CCn1c(SCC(=O)OC)nnc1-c1ccncc1 was read as VHR inh abs 3.3, MazEF act 1.5, BoNT-A LC inh2 -0.7, Anthrax LF inh2 -2.1, Bead autofluor 4772 and BoNT-F LC inh -12.8.
CCCCN1C(=O)C(O)=C(C(C)=O)C1c1ccccc1 (stereo not drawn) was read as VHR inh abs -4.2, MazEF act -5.3, BoNT-A LC inh2 -0.1, Anthrax LF inh2 1.0, Bead autofluor 4654 and BoNT-F LC inh -9.9.
`O=C(Oc1c(Cl)cc(Cl)c2cccnc12)N1CCCCC1` gave VHR inh abs -12.2, MazEF act -12.3, BoNT-A LC inh2 inconclusive, Anthrax LF inh2 -0.8, Bead autofluor 21476* and BoNT-F LC inh -7.8.
For CCOC(=O)C1=C(c2ccccc2)N=c2sc(=Cc3cc(OC)c(OC)c(OC)c3)c(=O)n2C1c1cccs1 (stereo not drawn) the results were BoNT-A LC inh2 32.4*, Anthrax LF inh2 36.7*, Bead autofluor 3180 and BoNT-F LC inh 17.6.

Screening data: PubChem, several laboratories
